Screening results from PubChem BioAssay.
This is a sample that favours compounds with a hit; in the whole collection about 3.7% have one here.
BoNT-A LC inh2: inhibitors of Botulinum neurotoxin A light chain protease; multiplex microsphere protease substrate cleavage, flow cytometry; inhibition, % at 10 µM; 360,000 compounds, 0.17% hits
Autofluor counter: counter-screen for toxin protease inhibitors: compound fluorescence | compound autofluorescence counterscreen, microsphere flow cytometry; active compounds read high | fluorescence intensity (no concentration beside the values) | 360,000 compounds, 3.1% hits; in the data active means fluorescence intensity above about 16000; inconclusive means no clear call, values can overlap the other calls
MazEF act: activators of E. coli MazEF toxin-antitoxin RNase; P0AE70; FAM/BHQ RNA-DNA oligo cleavage fluorescence, 5 h; activation, % at 20 µM; 350,000 compounds, 0.32% hits; AID 504720; in the data active means activation above about 50%
Target sequence (P0AE70 whole entry, looked up): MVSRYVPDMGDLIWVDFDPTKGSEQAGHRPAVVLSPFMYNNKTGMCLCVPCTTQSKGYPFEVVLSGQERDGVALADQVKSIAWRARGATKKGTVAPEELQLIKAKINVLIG
BoNT-F LC inh: blocks Botulinum neurotoxin F light chain protease. Multiplex microsphere protease cleavage assay, flow cytometry. inhibition, % at 10 µM. 360,000 compounds, 0.22% hits. AID 588497; in the data active means inhibition above about 35%, passing the limit was not always enough; inconclusive means no clear call, values can overlap the other calls
Anthrax LF inh2: blocks Bacillus anthracis lethal factor protease | 360,000 compounds, 0.12% hits | multiplex microsphere protease cleavage assay, LF | inhibition, % at 10 µM | AID 588501
Each line names hits and unclear results; the compound was inactive in the other large screens. Unless noted, no stated cut-off is given here; in the data, active means inhibition above about 30%; inconclusive means no clear call, values can overlap the other calls; inactive means below that.

Cc1c2cnn(CC(=O)NC3CCCC3)c(=O)c2c(C)n1Cc1ccccc1	none (no result: BoNT-A LC inh2, Autofluor counter, BoNT-F LC inh, Anthrax LF inh2)
COc1ccccc1NC(=O)CN1C(=O)C2(OCCCO2)c2ccccc21	Autofluor counter 20250
O=C(c1ccccc1C(F)(F)F)N1CCN(S(=O)(=O)c2ccccc2)CC1	Autofluor counter 19835
COc1ccc(S(=O)(=O)N2CCC(C)CC2)cc1N(C)S(=O)(=O)c1ccccc1	none
O=C(Cn1nc(-c2cccc(Cl)c2)ccc1=O)Nc1cccnc1	BoNT-A LC inh2 inconclusive, Autofluor counter 23773
O=C(Nc1ccc(S(=O)(=O)N2CCCCCC2)cc1)c1ccc(Br)o1	Autofluor counter 21567
Cc1ccc(-c2nc(CSCC(=O)NCCCN3CCOCC3)c(C)o2)cc1	none
COc1cc(N2CCCC2)c(OC)cc1/C=C(/C#N)c1ccc(Br)cc1	Autofluor counter 20296
COC(=O)c1cc(NC(=O)Cc2ccccc2[N+](=O)[O-])cc(C(=O)OC)c1	Autofluor counter 18194
CCOC(=O)N1CCN(C(=O)CSc2ccccc2)CC1	Autofluor counter 23877
CCCCN(C(=O)COC(=O)CSc1cc(C)c2ccccc2n1)c1c(N)n(CCC)c(=O)[nH]c1=O	none
COc1cc(S(=O)(=O)Nc2ccccc2C)ccc1Cl	none
COc1ccc(CCn2c(=S)[nH]c3cc(C(=O)NCc4ccco4)ccc3c2=O)cc1OC	Autofluor counter 20732
O=C(COc1cccc(C(F)(F)F)c1)NCCCN1CCCC1=O	BoNT-A LC inh2 inconclusive, Autofluor counter 16354
O=C1Nc2ccccc2CCC1Sc1nnc(-c2ccc(Cl)cc2)s1 (stereo unspecified)	Autofluor counter 24726
O=C(COc1ccc(Br)cc1)Nc1ccccc1C(=O)NC1CC1	BoNT-A LC inh2 inconclusive, Autofluor counter inconclusive, BoNT-F LC inh inconclusive, Anthrax LF inh2 inconclusive
COC(=O)c1cc2c(-c3ccccc3)c(C)c3ccccn3c-2c1C(=O)OC	MazEF act 50.1
C[C@@H](NC(=O)[C@@H]1Cc2ccccc2CN1C(=O)OC(C)(C)C)C(=O)NC1CCCC1	none
Cc1ccc2nc(/C(C#N)=C\c3ccc(N4CCOCC4)o3)[nH]c2c1	BoNT-F LC inh 110
CS(=O)(=O)N1CCN(c2ccc([N+](=O)[O-])c(N3CCOCC3)c2)CC1	none (no result: BoNT-A LC inh2, Autofluor counter, BoNT-F LC inh, Anthrax LF inh2)
O=S(=O)(Nc1ccc(Cl)cn1)c1ccc2c(c1)OCCO2	none
CCOc1ccccc1NC(=O)CSc1nnc(-c2ccco2)n1Cc1ccco1	Autofluor counter 21394
C[C@@H]1ON(C)[C@H]2C[C@H]3c4[nH]c5ccccc5c4CCN3C(=O)[C@@H]12	none
O=C(NCc1ccco1)C1Cc2ccccc2CN1S(=O)(=O)c1ccccc1F (stereo unspecified)	Autofluor counter 23284
C=C(C)CN1C(=O)C2(OCCO2)c2cc(Br)ccc21	BoNT-F LC inh inconclusive
CCN(Cc1ccncc1)C(=O)c1cc(COc2c(C)cccc2C)on1	none
O=C(CCN1C(=O)/C(=C\c2ccccc2)SC1=S)NNC(=O)c1ccccc1O	none
Cc1noc(NS(=O)(=O)c2ccc(NC(=O)CSc3nnc(-c4ccccc4)n3C3CCCCC3)cc2)c1C	Autofluor counter 22405
COc1ccc(CN(Cc2ccccn2)C(=O)CN2C(=O)C(C)Oc3ccccc32)cc1 (stereo unspecified)	Autofluor counter 22997
CCC(CC)CN1CCC(CN2C(=O)C(=O)NC[C@@H]2CC(C)C)CC1	none (no result: MazEF act)
O=C(CN1CCCC1)Nc1ccccc1Cl	BoNT-A LC inh2 inconclusive, Autofluor counter 22970
Cc1ccc(N(C(=O)CNC(=O)c2ccco2)C(C(=O)NC2CCCC2)c2cccnc2)cc1F (stereo unspecified)	none
O=C1N(Cc2ccc(F)cc2Cl)c2ccccc2C12OCCCO2	Autofluor counter 19128
CCOc1cccc(CN2CCN(CCCc3ccccc3)C(CCO)C2)c1O (stereo unspecified)	BoNT-F LC inh inconclusive
COc1ccc(N2C(=O)c3ccccc3NC23CCCCC3)cc1	none
Cn1c(CNC(=O)C2CCCCC2)cc2cc(Cl)ccc21	BoNT-F LC inh inconclusive
O=C(C1CCN(S(=O)(=O)c2ccccc2)CC1)N1CCN(Cc2ccccc2)CC1	none
COc1ccc(-n2nc(C(=O)NCC(=O)NCc3ccco3)c3ccccc3c2=O)cc1	none
CCOC(=O)Cc1csc(NC(=O)NC2(C(F)(F)F)Oc3ccccc3O2)n1	Autofluor counter 16388
O=C(COc1ccccc1)Nc1ccncc1Cl	none
Cc1ccc(S(=O)(=O)Nc2cc(C(F)(F)F)ccc2N2CCOCC2)c(C)c1	none
Cc1nn(-c2nccs2)c2c1C(=O)CC(C)(C)C2Br (stereo unspecified)	none
O=C(NC1CCCCC1)c1ccc(S(=O)(=O)N2CCCC2)cc1	BoNT-A LC inh2 inconclusive, Autofluor counter 16946
Oc1ccc(Cl)cc1C1=NCCNC(C(F)(F)C(F)F)=C1	Autofluor counter 22480
CCc1ccc(OCCNC(=O)c2ccco2)cc1	none
CCOC(=O)N1CCN(CC(=O)Nc2c(C(=O)OC)[nH]c3cc(C)ccc23)CC1	Autofluor counter 23057
